Screening data from PubChem BioAssay.
Rows were chosen to be rich in hits. Some 10% of all compounds tested hit in one or more screens of this group.
HPGD block: inhibitors of human 15-hydroxyprostaglandin dehydrogenase (HPGD). AID 894. 4.3% of 150,000 active. Potency, µM, for the others: top-dose activity change, negative = inhibition, usual class: inhibitors. purified HPGD, NADH fluorescence kinetic, PGE2 substrate. P15428; note: potency is the fitted concentration of half-maximal effect
Target sequence (P15428 whole entry, looked up): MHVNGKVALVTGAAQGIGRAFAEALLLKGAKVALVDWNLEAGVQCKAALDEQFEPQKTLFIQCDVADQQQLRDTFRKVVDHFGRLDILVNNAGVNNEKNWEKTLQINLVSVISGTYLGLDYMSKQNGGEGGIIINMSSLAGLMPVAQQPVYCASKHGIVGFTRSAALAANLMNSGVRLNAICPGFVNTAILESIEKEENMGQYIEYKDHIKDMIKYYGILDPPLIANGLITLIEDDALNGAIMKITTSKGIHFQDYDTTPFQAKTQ
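20 nM HPGD preincubated 15 min at room temperature with compound in 50 mM Tris-HCl pH 8, 0.01% Tween 20. Started with 1 mM NAD+ and 30 uM prostaglandin E2; NADH fluorescence (360/450 nm) read 5 times over 30-s intervals, last minus first.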
IMPase inh: cell-permeable inhibitors of inositol monophosphatase (IMPase) | P97697 | 120,000 tested, under 10 active | AID 901 | inhibition (IP1 accumulation), % at 46.1 µM | CHO-M1 cells, IP1 accumulation, HTRF TR-FRET ratio; active = well fitted curve in the direction sought with a large enough effect in the signal ratio, not every such curve was filed as active; inconclusive = small, poorly fitted or top-dose-only effect, or a change in a side signal; inactive = no such curve, though single readings can be large or run the other way; the % refers to the signal ratio;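 note: cells stimulated with carbachol in lithium chloride buffer; plate controls were DMSO basal wells for no effect and reference inhibitor wells for full effect; higher means more IMPase inhibition seen as more IP1 and lower FRET ratio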
Target sequence (P97697 whole entry, looked up): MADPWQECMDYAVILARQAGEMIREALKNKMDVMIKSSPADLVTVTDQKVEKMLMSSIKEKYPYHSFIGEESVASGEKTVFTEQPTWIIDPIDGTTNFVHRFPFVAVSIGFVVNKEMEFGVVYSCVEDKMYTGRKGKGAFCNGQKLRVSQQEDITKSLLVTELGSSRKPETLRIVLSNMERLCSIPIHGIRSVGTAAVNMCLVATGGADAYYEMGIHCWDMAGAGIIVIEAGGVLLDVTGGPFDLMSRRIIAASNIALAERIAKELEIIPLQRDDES
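Measured: the HTRF emission ratio (665/620 nm) plus the 620 nm donor channel, each fitted to the Hill equation to give AC50. Cells were CHO-M1 given compounds up to 46 uM and a 30 min carbachol stimulation at 37C.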
LMNA splice mod: changes lamin A minigene splicing in HeLa cells; HeLa LMNA splicing GFP/RFP minigene ratio, 48 h; Potency, µM (highest dose often 46.1 µM), for the others: top-dose ratio change, negative = inhibition, actives largely listed as inhibitors; 0.01% of 200,000 active; AID 1487; active = well fitted inhibition curve with a large enough effect in the signal ratio, with a control signal flat, not every such curve was filed as active; inconclusive = small, poorly fitted or top-dose-only effect, or effect the other way, or a change in a side signal; the % refers to the signal ratio; note: potency is the fitted concentration of half-maximal effect
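S3 HeLa cells stably expressing lamin A-EGFP splicing minigene plus DsRed2, 600 cells/well, 48 h compound exposure at 37C. Laser-scanning cytometry; analysed as GFP (500-530 nm)/RFP (575-640 nm) total intensity ratio; 0.5% DMSO vehicle.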
ALDH1A1 inh: blocks purified human ALDH1A1 activity | AID 1030 | Purified ALDH1A1, NADH fluorescence, propionaldehyde substrate | Potency, µM (top dose mostly 75.3 µM), without a hit: top-dose activity, negative = inhibition, usual class: inhibitors | P00352 | 7.3% of 220,000 active;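 note: potency is the fitted concentration of half-maximal effect; plate controls were no enzyme wells and a reference inhibitor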
KinaseGlo FLuc: counter-screen: inhibitors of Kinase-Glo firefly luciferase | Q27757 | Kinase-Glo luciferase, ATP luminescence, 8 min | Potency, µM (series often up to 38.3 µM), inactives show at the top dose activity change, negative = inhibition, most hits filed as inhibitors | 0.28% of 200,000 active; active = well fitted inhibition curve with a large enough effect; inconclusive = small, poorly fitted or top-dose-only effect; note: potency is the fitted concentration of half-maximal effect; nearly all actives have a fitted effect of over 60% in size
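Kinase-Glo luciferase light output from ATP and luciferin was measured with 10 uM ATP, within the enzyme's linear range. Buffer: 50 mM imidazole pH 7.2, 50 mM KCl, 7 mM MgCl2, 0.01% Tween 20, 0.05% BSA; luminescence read after 8 min at ambient temperature.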
PNC assembly inh: blocks assembly of the perinucleolar compartment | PC3M PTB-GFP, PNC prevalence imaging, 16 h; hits give low values | activity change (PNC), negative = inhibition, % at 10 µM | 3.1% of 140,000 active;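 active = readout at or below -70, meaning at least 70% loss of cells showing the perinucleolar compartment, a nuclear body marking cancer cells; inconclusive = readout between -30 and a set limit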;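 note: plate controls were DMSO wells for no effect and camptothecin positive control wells for full effect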
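Read-out is percentage of cells bearing a perinucleolar compartment, from automated 20x imaging of fixed, Hoechst-stained PC3M PTB-GFP cells. Cells were seeded 4 h, then exposed 16 h to compound (23 nl of library stock) in duplicate plates.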
An asterisk follows results filed as active; u = inconclusive; x = no result shown; [ ] = another dose, or the depositor's remark. Unless noted, calls come from the whole dose curve; as a rule, active = well fitted inhibition curve with a large enough effect (not every such curve was filed as active); inconclusive = small, poorly fitted or top-dose-only effect, or another doubt; inactive = no such curve, though single readings can be large or run the other way. Unless noted, % is set by controls: 0 for no effect and ±100 for the full control effect.

SMILES	HPGD block	IMPase inh	LMNA splice mod	ALDH1A1 inh	KinaseGlo FLuc	PNC assembly inh
COC(=O)c1ccc(C(/C=C/[C@@H](C)C(=O)NCCc2c[nH]c3ccccc23)NC(=O)OCc2ccccc2)cc1 (some centres undefined)	-10%	x	x	u	-1%	x
O=C(CCN1CCOCC1)c1ccc(Br)cc1	x	x	u	0.1µM*	-1%	x
Cc1ccc(N/C=C2/Sc3ccccc3NC2=O)cc1	x	x	u	22µM*	0%	x
COc1ccc(CNC(=O)/C=C/c2ccco2)cc1OC	x	x	x	3.5µM*	12%	x
COC(=O)[C@@]1(Cc2ccccc2)[C@H]2c3cc(C(=O)N(C)C)n(CCF)c3C[C@H]2CN1C(=O)c1ccccc1	-3%	x	x	0%	2%	x
CCOC(=O)/C(=C\c1ccc(OC(F)F)cc1)C1=Nn2c(nnc2-c2ccc(Cl)cc2)SC1	14µM*	x	u	14µM*	3%	u
COC(=O)n1c(=S)oc2cc(Cl)ccc21	22µM*	10	7%	14µM*	0%	u
COc1ccc(OC)c(NC(=O)c2c(NCc3ccc(N(C)C)cc3)sc3c2CCCC3)c1	x	x	-25%[46 µM]	x	x	x
O=C(NCc1cccs1)C1CCCN(S(=O)(=O)c2cccs2)C1 (centres undefined)	-10%	14	-1%	0%	3%	-25
COc1cc(/C=C2\SC(=O)N(c3ccccc3Cl)C2=O)cc([N+](=O)[O-])c1O	x	x	x	0.16µM*	-3%	x
N#Cc1c(Nc2ccc(F)cc2)sc(C(=O)c2ccccc2)c1N	u	x	-15%	u	1%	u
CS(=O)(=O)N(CC(=O)NCc1ccncc1)c1ccc(F)c(Cl)c1	x	x	-13%[46 µM]	15%	1%	x
COc1ccc(-n2c(COc3ccccc3)nnc2SCC(N)=O)cc1	1%	u	u	0%	-4%	-19
CC1C(=O)OC2C(O)C34C5CC(C(C)(C)C)C36C(OC(=O)C6O)OC4(C(=O)O5)C12O (centres undefined)	-3%	1	x	6%	-2%	x
Cc1ccc(C(C[N+](=O)[O-])c2c(-c3ccccc3O)[nH][nH]c2=O)cc1 (centres undefined)	-24%	x	u	20µM*	0%	47
COc1cc(-c2cc(OC)c3c(C)oc(C)c3c(=O)c2)ccc1O	u	-6	u	-10%	0%	u
Cc1cnc(C(=O)Nc2ccc(C(C)C)cc2)cn1	x	x	u	-3%	-2%	x
Cc1cccc(NC(=O)CSc2nc3[nH]ncc3c(=O)n2-c2ccccc2)c1	-11%	x	3%	4.5µM*	-7%	14
O=[N+]([O-])c1ccc(-n2nnnc2CN2CCCCC2)cc1	x	x	x	20µM*	-1%	x
COC(=O)N/N=C/c1sc(N2CCCCC2)nc1-c1cccs1	x	x	x	25µM*	-2%	x
COC(=O)C1=C(C(=O)OC)[C@@H]2N(C)c3ccccc3[C@@]23C[C@@H](C(=O)OC)N(S(=O)(=O)c2ccc4c(c2)OCCN4C)C3=N1	-20%	x	-3%[9.22 µM]	u	-6%[7.66 µM]	x
Cc1onc(-c2ccccc2Cl)c1C(=O)N1CCN(C(=O)c2ccco2)CC1	-7%	-1	u	22µM*	0%	-24
O=c1[nH]c(SCc2cccc([N+](=O)[O-])c2)nc2nc[nH]c12	-4%	x	x	3%[13.5 µM]	-2%[7.66 µM]	x
COc1ccc(CNC(=O)Cn2ncc3c([nH]c4ccccc43)c2=O)cc1	x	x	12%[46 µM]	x	x	x
Cc1ccccc1-n1c(-c2csc(C)c2C)n[nH]c1=S	-25%	x	-2%	u	-6%	23
CC[C@@H]1Cn2c(c3nc(-c4ccccc4)nc-3n(C)c2=O)N1	u	x	x	u	-2%	x
C[N+]1(C)CC(O)[C@H](C(=O)[O-])C1 (some centres undefined)	-4%	x	4%	-14%	-1%	x
COc1ccc(-c2csc(/C(C#N)=C(\O)CSc3nccn3C)n2)cc1OC	25µM*	-4	-2%	8.9µM*	-2%	7
